Screens from PubChem.
This is a sample that favours compounds with a hit; in the whole collection about 2% have one here.
LDHA inh = blocks human lactate dehydrogenase A. P00338. purified LDHA, NADH/diaphorase-resazurin fluorescence; hits give low values. activity change, % (values are at about 110 or 230 µM). 480,000 tested, 0.15% active; in the data active = activity change below about -30%; inconclusive = mostly about -25% to -30%
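Enzyme activity of human lactate dehydrogenase 5 (2 nM; 0.06 mM NADH, 0.2 mM pyruvate, 5 min, RT) is measured via a resazurin/diaphorase fluorescence readout of residual NADH.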
Abeta yeast res = A-beta toxicity reversal in yeast; yeast expressing A-beta42, growth rescue, OD600, 48 h; response scale: 0% DMSO, 100% iron-clioquinol control; Potency, µM (series often up to 46.1 µM), actives largely listed as activators; 410,000 tested, 0.063% active; AID 1347071; also: nearly all actives have a fitted effect of over 55% in size
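Yeast growth medium received pinned compounds, then yeast cells expressing toxic A-beta were added; plates incubated at 30 C for 48 hr. Growth read as absorbance at 600 nm, normalized to DMSO and equimolar FeCl3 plus clioquinol controls.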
aSyn yeast inh = rescues yeast growth from alpha-synuclein toxicity | AID 652106 | 370,000 tested, 0.14% active | Potency, µM (titrated, usually from 46.1 µM), most hits filed as activators | Yeast expressing alpha-synuclein, growth rescue, BacTiter-Glo, 24 h; also: nearly all actives have a fitted effect of over 65% in size
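Galactose-induced alpha-syn yeast (OD600=0.02, raffinose-pregrown) + pinned cpd, 24 hr, 30 deg C; growth by BacTiter-Glo luminescence. Growth restoration scores as activation.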
mIDH1 inhibitor = inhibitors of human mutant IDH1 R132H; O75874; IDH1-R132H enzyme, NADPH consumption, diaphorase/resazurin fluorescence; Potency, µM (doses to about 76.6 µM), usual class: inhibitors; 390,000 tested, 0.093% active; also: nearly all actives have a fitted effect of over 65% in size
Target sequence (O75874 whole entry R132H, stated change not applied): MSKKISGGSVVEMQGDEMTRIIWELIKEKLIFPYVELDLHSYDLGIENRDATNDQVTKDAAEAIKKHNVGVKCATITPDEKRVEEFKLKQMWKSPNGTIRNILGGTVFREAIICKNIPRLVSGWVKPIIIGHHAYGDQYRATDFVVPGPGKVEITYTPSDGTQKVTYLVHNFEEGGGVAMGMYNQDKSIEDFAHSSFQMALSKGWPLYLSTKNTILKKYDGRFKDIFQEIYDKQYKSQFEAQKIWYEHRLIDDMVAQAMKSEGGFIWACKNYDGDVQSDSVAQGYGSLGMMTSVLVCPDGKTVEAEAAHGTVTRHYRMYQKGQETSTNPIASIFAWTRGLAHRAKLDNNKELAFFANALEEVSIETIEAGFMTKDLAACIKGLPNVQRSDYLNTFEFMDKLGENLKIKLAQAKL
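IDH1-R132H (0.5 ug/mL) preincubated 30 min with compound, then NADPH (0.016 mM) and alpha-KG (2 mM) added; 80 min at RT, pH 7.5. Remaining NADPH coupled via diaphorase/resazurin to fluorescence (540/590 nm); concentration-response curves normalized to no-enzyme control.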
FUS yeast rescue = FUS proteinopathy suppression in yeast; S. cerevisiae FUS-expressing, growth rescue, OD600, 24 h; Potency, µM (top dose mostly 76.6 µM), actives largely listed as activators; 390,000 tested, 0.24% active; also: nearly all actives have a fitted effect of over 55% in size
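Yeast FUS proteinopathy model; galactose-induced FUS (2%), starting OD 0.005. Cpds in dilution series, 24hr, 30C, 99% humidity. Abs 600 nm growth. Pos ctrl CP55940 (top 92uM final); neg ctrl DMSO.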
TDP43 rescue = TDP-43 toxicity inhibition in yeast; Potency, µM (series often up to 46.1 µM), usual class: activators; 410,000 tested, 1.8% active; TDP-43 expressing yeast growth rescue, BacTiter-Glo, 24 h; also: nearly all actives have a fitted effect of over 50% in size
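Yeast expressing TDP-43 (pregrown in raffinose, seeded at OD600=0.02 in galactose medium) exposed to compounds 24 hr at 30 deg C. Growth read by BacTiter-Glo luminescence; rescue of toxicity appears as increased signal.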
IDH1 autofl = autofluorescence interference, mutant IDH1 hit counter-screen. shares compounds with mIDH1 inhibitor. inhibition of signal, % at 51.2 µM. 750 tested, under 10 active. AID 623980. Resorufin detection reagent fluorescence interference, cell-free
IDH1 WT = selectivity of mutant IDH1 inhibitors: human wild-type IDH1; Potency, µM (top dose mostly 115 µM), most hits filed as inhibitors; WT IDH1 enzyme, NADPH diaphorase/resazurin fluorescence; shares compounds with mIDH1 inhibitor; 750 tested, 9% active; also: nearly all actives have a fitted effect of over 55% in size
Target sequence (O75874 whole entry, looked up): as the sequence (O75874 whole entry R132H, stated change not applied) above, with H132R counted along it
IDH1 R132H conf = inhibits human mutant IDH1 enzyme in cherrypick confirmation. IDH1 R132H enzyme, NADPH diaphorase/resazurin fluorescence. 750 tested, 83% active. Potency, µM (titrated, usually from 76.6 µM), usual class: inhibitors. AID 624002. shares compounds with mIDH1 inhibitor; also: nearly all actives have a fitted effect of over 50% in size
Large screens that a line does not name were inactive (follow-up assays come after a bar, where shown). Unless noted, calls follow the shape of the dose curve; as a rule, active = well fitted curve in the direction sought with a large enough effect; inconclusive = small, poorly fitted or top-dose-only effect, or another doubt; inactive = no such curve, though single readings can be large; an effect the other way counts as inactive or inconclusive.

CCOC(=O)CN1C(=O)Nc2ccc(Br)cc2C1c1ccccc1 (stereo not given)	none
Cc1cc(C)c(NC(=O)C2CCCN(S(=O)(=O)c3c(C)noc3/C=C/N(C)C)C2)c(C)c1 (stereo not given)	FUS yeast rescue inconclusive
O=S(=O)(c1ccc(NC(=S)N/N=C/c2ccc(Oc3ccccc3)cc2)cc1)N1CCOCC1	mIDH1 inhibitor inconclusive | IDH1 autofl inactive | IDH1 WT inactive | IDH1 R132H conf inactive
O=C(Nc1nc2c(s1)CCCC2)C1CC(=O)N(CC(F)(F)F)C1 (stereo not given)	none (no result: Abeta yeast res, aSyn yeast inh, mIDH1 inhibitor, FUS yeast rescue, TDP43 rescue)
Cc1ccc(Cn2ncc(Cl)c(Cl)c2=O)cc1	TDP43 rescue inconclusive (no result: FUS yeast rescue)
CC(C)c1nc(N2CCN(C(=O)c3ccco3)CC2)c(C#N)c2c1COC(C)(C)C2	mIDH1 inhibitor 20.7µM, TDP43 rescue inconclusive | IDH1 autofl inactive | IDH1 WT inactive | IDH1 R132H conf 20µM
Cc1ccc(-c2nn3c(-c4ccccc4C)nnc3c3ccccc23)cc1	mIDH1 inhibitor 39.8µM (no result: aSyn yeast inh) | IDH1 autofl inactive | IDH1 WT inactive | IDH1 R132H conf 22.4µM
CCc1ccc2[nH]c(=O)c(CN(Cc3ccccc3OC)Cc3nnnn3Cc3ccco3)cc2c1	none
Cc1ccc(S(=O)(=O)NC(C)C(=O)OCc2coc(-c3cccs3)n2)cc1 (stereo not given)	none (no result: Abeta yeast res, aSyn yeast inh, mIDH1 inhibitor, FUS yeast rescue, TDP43 rescue)
CCC(CNC(=O)c1ccc(C(=O)OC)cc1)c1ccccc1 (stereo not given)	none (no result: Abeta yeast res, aSyn yeast inh, mIDH1 inhibitor, FUS yeast rescue, TDP43 rescue)
CC[C@@H](CCC=C(C)C)C(=O)N(Cc1ccccc1)c1ccccc1	mIDH1 inhibitor inconclusive | IDH1 autofl inactive | IDH1 WT inconclusive | IDH1 R132H conf 15.8µM
CC(C(=O)NCc1ccccc1)n1nc(-c2ccccc2)c2ccccc21 (stereo not given)	none (no result: Abeta yeast res, aSyn yeast inh, mIDH1 inhibitor, FUS yeast rescue, TDP43 rescue)
CCOCCCNc1nc(-c2ccc(S(=O)(=O)N3CCCCCC3)cc2)cs1	none (no result: Abeta yeast res, aSyn yeast inh, mIDH1 inhibitor, FUS yeast rescue, TDP43 rescue)
CCC1C/C(=C\c2cccnc2)C(=O)/C(=C/c2cccnc2)C1 (stereo not given)	mIDH1 inhibitor 52.1µM (no result: FUS yeast rescue) | IDH1 autofl inactive | IDH1 WT inactive | IDH1 R132H conf 31.6µM
FC(F)(F)c1ccc(C=Nc2cccc3ccccc23)cc1	none (no result: Abeta yeast res, aSyn yeast inh, mIDH1 inhibitor, FUS yeast rescue, TDP43 rescue)
CCOC(=O)c1ccc(N2C(=O)c3n[nH]c(-c4ccco4)c3C2c2ccc(O)c(OC)c2)cc1 (stereo not given)	mIDH1 inhibitor inconclusive, FUS yeast rescue inconclusive (no result: aSyn yeast inh) | IDH1 autofl inactive | IDH1 WT inactive | IDH1 R132H conf 20µM
CCOC(=O)c1ccc(N2C(=O)c3[nH]nc(-c4ccccc4)c3C2c2cccs2)cc1 (stereo not given)	mIDH1 inhibitor inconclusive (no result: aSyn yeast inh) | IDH1 autofl inactive | IDH1 WT inactive | IDH1 R132H conf inactive
COc1ccc(Br)cc1CN(C)C(=O)c1ccccc1SCC(=O)N1CCCC1	mIDH1 inhibitor 46.5µM | IDH1 autofl inactive | IDH1 WT inactive | IDH1 R132H conf 35.5µM
CC(C)(C)NC(=O)CSc1nc2ccc(Nc3nc(N4CCOCC4)nc(N4CCOCC4)n3)cc2s1	aSyn yeast inh inconclusive, mIDH1 inhibitor inconclusive, TDP43 rescue 11.2µM | IDH1 autofl inactive | IDH1 WT inactive | IDH1 R132H conf 20µM
C[C@H]1CN([C@@H](C)CO)C(=O)CCCn2nncc2CO[C@H]1CN(C)S(=O)(=O)c1ccc(Oc2ccccc2)cc1	mIDH1 inhibitor inconclusive, FUS yeast rescue inconclusive | IDH1 autofl inactive | IDH1 WT inactive | IDH1 R132H conf inconclusive
CC(C)c1nc(N2CCN(C(=O)c3ccccc3)CC2)c(C#N)c2c1COC(C)(C)C2	mIDH1 inhibitor inconclusive, TDP43 rescue inconclusive | IDH1 autofl inactive | IDH1 WT inactive | IDH1 R132H conf 22.4µM
